Test [1] addresses Luciferin 4-monooxygenase (Photinus pyralis) (UniProt P08659). Briefly: qHTS assay to identify small molecule inhibitors of firefly luciferase (AID 1224835). Also: nearly all actives have a fitted effect of over 25% in size. Also: potency is read from the fitted curve at half-maximal effect. The method in brief:
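Biochemical qHTS: compounds run as interplate titrations against purified firefly enzyme, with D-luciferin and ATP each at its KM concentration. Light output recorded by CCD imaging.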
(Quantitative high-throughput screening tests each substance at several concentrations.)

Test [2] in a line: qHTS assay to identify small molecule antagonists of the constitutive androstane receptor (CAR) signaling pathway - cell viability counter screen (AID 1224837). Also: potency is read from the fitted curve at half-maximal effect; nearly all actives have a fitted effect of over 45% in size. The method in brief:
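Multiplexed cytotoxicity read-out for the CAR antagonist screen: double-stable HepG2-CYP2B6-hCAR cells co-treated with 50 nM CITCO (final) and compound over 15 concentrations, incubated 23 hr, then assessed by CellTiter-Fluor fluorescence.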

The target in test [3] is Nuclear receptor subfamily 1 group I member 3 (Homo sapiens) (UniProt Q14994). Description: qHTS assay to identify small molecule agonists of the constitutive androstane receptor (CAR) signaling pathway (AID 1224839). Also: nearly all actives have a fitted effect of over 15% in size. Also: potency is read from the fitted curve at half-maximal effect. As to activation: % is scaled to controls: 0 for no effect and ±100 for the full control effect. Summed up: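 Luminescence read-out (ONE-Glo, 30 min, room temperature) from double-stable HepG2-CYP2B6-hCAR cells exposed 24 h to 15-point compound series in presence of 0.75 uM PK11195 final.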

A short description of test [4]: qHTS assay to identify small molecule agonists of the estrogen related receptor signaling pathway with the pleiotropic PPARgamma coactivator (PGC) from Tox21 10K library (AID 1224842). Also: nearly all actives have a fitted effect of over 15% in size. Also: potency is read from the fitted curve at half-maximal effect. As to activation: % is scaled to controls: 0 for no effect and ±100 for the full control effect. The method in brief: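 PGC/ERR reporter cell line, 2,000 cells per well, incubated 6 h at 37 C before 23 nL compound in DMSO was added. After 18 h at 37 C, One-Glo luminescence read following 30 min at room temperature.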

For test [5], the target named is Thyrotropin receptor (Homo sapiens) (UniProt P16473). Briefly: qHTS assay to identify small molecule agonists of the thyroid stimulating hormone receptor (TSHR) signaling pathway (AID 1224843; calls by dose curve; also: nearly all actives have a fitted effect of over 45% in size; also: potency is read from the fitted curve at half-maximal effect). Summed up:
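TSHR-HEK293 cells in agonist mode, 30 min room-temperature step, then cAMP measured by competitive HTRF (cAMP-d2 with anti-cAMP cryptate) after 1 h at room temperature. Tested at 15 concentrations in triplicate.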

The nature of test [6]: qHTS assay to identify small molecule agonists of the hypoxia (HIF-1) signaling pathway - cell viability counter screen (AID 1224844; calls by dose curve; also: nearly all actives have a fitted effect of over 50% in size; also: potency is read from the fitted curve at half-maximal effect; as to activity change, negative = cytotoxicity: % is scaled to controls: 0 for no effect and ±100 for the full control effect). The method in brief: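 Tox21 10K compounds were added to HRE-bla ME-180 cells (0.5% dialyzed FBS) and incubated 17 hrs at 37C; ATP-based CellTiter-Glo luminescence then reported cell viability in the same wells.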
The nature of test [7]: qHTS assay to identify small molecule agonists of the hypoxia (HIF-1) signaling pathway (AID 1224846; active = well fitted activation curve with a large enough effect in the signal ratio in the repeat runs, not every such curve was filed as active; the % refers to the signal ratio; also: % is scaled to controls: 0 for no effect and ±100 for the full control effect). The method in brief: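 Steps: seed ME-180 HRE-bla cells (2,000/well, 0.5% dialyzed FBS); incubate 5 hrs at 37C; pin-transfer compounds or DMSO; incubate 17 hrs; add LiveBLAzer B/G substrate CCF4-AM; measure reporter activation by FRET.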
Test [8] is described as follows: qHTS assay to identify small molecule agonists of H2AX - cell viability counter screen (AID 1224847; calls by dose curve; also: nearly all actives have a fitted effect of over 30% in size; also: potency is read from the fitted curve at half-maximal effect). Summed up:
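CHO-K1 wt, 1000 cells/well, o/n 37C; cpds 15 conc, 3 h 37C, 0.76% DMSO; CellTiter-Glo, 30 min RT, luminescence.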

The nature of test [9]: qHTS assay to identify small molecule agonists of the estrogen related receptor (ERR) signaling pathway from Tox21 library (AID 1224849; calls by dose curve; also: % is scaled to controls: 0 for no effect and ±100 for the full control effect; nearly all actives have a fitted effect of over 15% in size). Particulars: ERR reporter cell line, ONE-Glo luciferase, 18 h; at 92.4 µM (top of the series) unless noted. The method in brief:
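Agonist signal is luciferase luminescence from an ERR reporter cell line treated 18 h at 37 C with DMSO-dissolved compounds, read 30 min after ONE-Glo addition at room temperature.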

A short description of test [10]: qHTS RealTime-Glo MT Cell Viability Assay in HepG2 cells - 24 hour (AID 1224867). Also: potency is read from the fitted curve at half-maximal effect; nearly all actives have a fitted effect of over 50% in size. Summed up:
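Real-time, nonlytic viability: 600 HepG2 cells/well mixed with NanoLuc enzyme plus prosubstrate; 5 h settle, compound (DMSO) added by pintool; luminescence monitored over 40 h at 37 C.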

Test [11] can be described thus: qHTS RealTime-Glo MT Cell Viability Assay in HEK293 cells - 32 hour (AID 1224868). Also: potency is read from the fitted curve at half-maximal effect; nearly all actives have a fitted effect of over 50% in size. Summed up:
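Cells + reagent dispensed (600 cells/well, HEK293) → 5 h at 37 C/5% CO2 → 23 nL compound in DMSO pinned → 40 h at 37 C → luminescence read at 0, 8, 16, 24, 32, 40 h.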

A short description of test [12]: A CellTox Green Cytotoxicity Assay to monitor cytotoxicity in HEK293 cells - 0 hour (AID 1224869). Also: % is scaled to controls: 0 for no effect and ±100 for the full control effect; nearly all actives have a fitted effect of over 50% in size. Summed up: (§1)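 Cytotoxicity was tracked continuously in HEK293 cells by a DNA-binding dye excluded from viable cells. Compounds were transferred in DMSO 5 h after seeding; fluorescence was recorded at intervals up to 40 h.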
Test [13] in a line: qHTS RealTime-Glo MT Cell Viability Assay in HepG2 cells - 40 hour (AID 1224870). Also: nearly all actives have a fitted effect of over 50% in size. Also: potency is read from the fitted curve at half-maximal effect. The method in brief: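 HepG2 cells (600/well) mixed with RealTime-Glo MT reagent, settled 5 h at 37 C/5% CO2 before compound addition. Nonlytic NanoLuc luminescence from viable-cell prosubstrate reduction read repeatedly during 40 h treatment at 37 C.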
Test [14] in a line: A CellTox Green Cytotoxicity Assay to monitor cytotoxicity in HEK293 cells - 40 hour (AID 1224871). Also: nearly all actives have a fitted effect of over 45% in size. Also: potency is read from the fitted curve at half-maximal effect. Summed up: as §1
Test [15] has as its target Nuclear receptor subfamily 1 group I member 3 (Homo sapiens) (UniProt Q14994). Briefly: qHTS assay to identify small molecule antagonists of the constitutive androstane receptor (CAR) signaling pathway (AID 1224838). Also: nearly all actives have a fitted effect of over 40% in size. Also: potency is read from the fitted curve at half-maximal effect. The method in brief: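 Compounds were titrated across 15 concentrations onto HepG2 cells double-stably expressing hCAR and a CYP2B6-2.2kb reporter, together with 50 nM CITCO (final). After 24 h at 37 C, luciferase activity was measured by luminescence.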

The nature of test [16]: qHTS assay to identify small molecule antagonists of the estrogen related receptor signaling pathway with the pleiotropic PPARgamma coactivator (PGC) from Tox21 10K library (AID 1224841; call rule not given here; also: potency is read from the fitted curve at half-maximal effect). The method in brief:
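Antagonism in this quantitative HTS is taken from loss of luciferase signal in PGC/ERR cells. Cells (2,000/well) are treated with compounds in DMSO after a 6 h settling period and read by One-Glo luminescence after 18 h.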

A short description of test [17]: qHTS assay to identify small molecule agonists of H2AX (AID 1224845; active = well fitted activation curve with a large enough effect in the signal ratio in the repeat runs, not every such curve was filed as active; the % refers to the signal ratio; also: potency is read from the fitted curve at half-maximal effect). The method in brief: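 Wild-type CHO-K1 cells, plated overnight, exposed 3hr at 37C to 15 concentrations (0.76% DMSO final). Lysed, then HTRF anti-pH2AX (S139) cryptate and anti-H2AX-d2 antibodies, 24 hr room temperature; 665/620 nm emission read.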
Test [18] can be described thus: qHTS assay to identify small molecule antagonists of the estrogen related receptor (ERR) signaling pathway from Tox21 library (AID 1224848). Also: nearly all actives have a fitted effect of over 50% in size. Also: potency is read from the fitted curve at half-maximal effect. The method in brief:
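ERR reporter cell line (from NTP) seeded 2,000 cells/well, rested 6 h at 37 C/5% CO2, then pin-dosed with compounds in DMSO. After 18 h at 37 C, ONE-Glo added; luminescence read after 30 min at room temperature.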

Test [19] in a line: qHTS assay to identify small molecule agonists of the constitutive androstane receptor (CAR) signaling pathway - cell viability counter screen (AID 1224836). Also: potency is read from the fitted curve at half-maximal effect; nearly all actives have a fitted effect of over 45% in size. Summed up: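 Viability read-out: CellTiter-Fluor fluorescence after 23 h compound exposure at 37 C/5% CO2 in double-stable HepG2-CYP2B6-hCAR cells, with PK11195 present at 0.75 uM final; compounds tested in 15-point titration.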

Test [20] is described as follows: qHTS assay to identify small molecule antagonists of the estrogen related receptor signaling pathway with the pleiotropic PPARgamma coactivator (PGC) from Tox21 10K library - cell viability counter screen (AID 1224840; active = well fitted cell-killing curve with a large enough effect in the repeat runs, not every such curve was filed as active; also: nearly all actives have a fitted effect of over 40% in size; also: potency is read from the fitted curve at half-maximal effect). Summed up: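 Step one, plate 2,000 PGC/ERR cells per well; step two, incubate 6 h at 37 C/5% CO2; step three, pin-transfer compounds; step four, incubate 17.5 h; step five, add CellTiter-Fluor and read fluorescence after 30 min.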

Unmarked numbers belong to inactive results. Records with an inconclusive call do not appear. Activity calls are given as the source filed them. Unless noted, calls follow the shape of the dose curve; as a rule, active = well fitted curve in the direction sought with a large enough effect in the repeat runs; inconclusive = weak or mixed curves; inactive = no such curve, though single readings can be large; an effect the other way counts as inactive or inconclusive.

Chain of Nuclear receptor subfamily 1 group I member 3 (Homo sapiens) (Q14994 whole entry, looked up): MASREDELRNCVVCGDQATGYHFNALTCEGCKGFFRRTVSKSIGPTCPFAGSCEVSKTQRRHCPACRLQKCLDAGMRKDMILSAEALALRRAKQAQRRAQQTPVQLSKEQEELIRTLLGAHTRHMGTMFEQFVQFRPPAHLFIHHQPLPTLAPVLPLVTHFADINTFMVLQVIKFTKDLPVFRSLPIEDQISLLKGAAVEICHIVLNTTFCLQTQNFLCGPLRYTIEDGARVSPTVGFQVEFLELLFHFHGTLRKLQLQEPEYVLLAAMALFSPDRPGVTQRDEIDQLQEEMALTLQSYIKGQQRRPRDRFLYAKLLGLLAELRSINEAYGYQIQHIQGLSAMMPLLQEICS
Chain of Thyrotropin receptor (Homo sapiens) (P16473 whole entry, looked up): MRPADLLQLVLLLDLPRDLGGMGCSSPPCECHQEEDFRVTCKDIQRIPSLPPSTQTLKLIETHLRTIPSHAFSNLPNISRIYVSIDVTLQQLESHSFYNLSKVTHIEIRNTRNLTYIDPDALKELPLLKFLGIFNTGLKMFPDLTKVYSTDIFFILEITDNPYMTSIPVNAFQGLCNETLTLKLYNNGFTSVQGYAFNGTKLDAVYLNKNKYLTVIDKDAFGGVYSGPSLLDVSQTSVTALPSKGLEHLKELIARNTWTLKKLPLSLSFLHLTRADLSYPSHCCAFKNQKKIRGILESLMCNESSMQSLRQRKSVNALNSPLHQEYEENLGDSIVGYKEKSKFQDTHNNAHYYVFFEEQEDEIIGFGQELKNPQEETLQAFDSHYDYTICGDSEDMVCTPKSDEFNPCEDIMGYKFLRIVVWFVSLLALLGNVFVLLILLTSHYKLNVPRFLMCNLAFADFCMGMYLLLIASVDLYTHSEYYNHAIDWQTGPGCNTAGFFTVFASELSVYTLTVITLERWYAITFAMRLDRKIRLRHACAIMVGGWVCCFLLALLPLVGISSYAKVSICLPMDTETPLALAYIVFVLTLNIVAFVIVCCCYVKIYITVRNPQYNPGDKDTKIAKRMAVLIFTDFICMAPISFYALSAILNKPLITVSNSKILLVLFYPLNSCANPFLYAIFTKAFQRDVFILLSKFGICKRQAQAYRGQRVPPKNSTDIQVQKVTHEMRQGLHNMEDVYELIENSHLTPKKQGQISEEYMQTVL
Chain of Luciferin 4-monooxygenase (Photinus pyralis) (P08659 whole entry, looked up): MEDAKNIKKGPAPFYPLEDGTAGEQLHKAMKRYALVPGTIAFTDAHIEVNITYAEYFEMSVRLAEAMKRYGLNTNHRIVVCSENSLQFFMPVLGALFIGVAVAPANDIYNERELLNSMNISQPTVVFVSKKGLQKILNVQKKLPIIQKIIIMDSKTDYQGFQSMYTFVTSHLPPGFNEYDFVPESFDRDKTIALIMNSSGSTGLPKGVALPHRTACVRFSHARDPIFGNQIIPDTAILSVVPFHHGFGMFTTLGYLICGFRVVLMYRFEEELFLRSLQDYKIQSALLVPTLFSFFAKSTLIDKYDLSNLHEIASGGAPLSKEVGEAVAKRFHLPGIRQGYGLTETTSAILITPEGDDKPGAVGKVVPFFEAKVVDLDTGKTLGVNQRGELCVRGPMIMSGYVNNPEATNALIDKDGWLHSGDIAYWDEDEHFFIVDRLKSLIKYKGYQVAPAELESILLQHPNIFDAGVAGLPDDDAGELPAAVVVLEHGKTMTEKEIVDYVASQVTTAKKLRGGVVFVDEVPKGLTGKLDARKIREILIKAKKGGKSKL

In the case of `CCCCCCCCCCOCC(O)CN` (stereo not drawn), the Potency entry in [1], in test [3], in [4], in test [6] and in test [12] was “inactive” each time. Moreover, the Potency was 29.8 µM (active) in [2]; 21.1 µM (active) in test [5]; 55.2 µM (active) in test [8]; 15.1 µM (active) in test [10]; 23.9 µM (active) in test [11]; 15.1 µM (active) in test [13]. Further, the Potency in [14] was 26.8 µM (active). In [7], the call was inactive. Also, in test [9], the activity change, positive = activation was -64% [at 42.5 µM].
Turning to `O=C(Nc1ccc(Cl)cc1)Nc1ccc(Cl)c(C(F)(F)F)c1`, the Potency was 34.7 µM (active) in [1]; 16.8 µM (active) in test [15]; 5.31 µM (active) in [16]; 26.8 µM (active) in [6]; 22 µM (active) in test [8]; 3.76 µM (active) in test [18]. Also, the Potency in test [11] was 4.77 µM (active). In addition, the Potency result in test [3], in [4], in test [5], in [17] and in [12] was “inactive” each time. Further, the activity change, positive = activation in test [9] is -40.9% [at 42.5 µM].
Take `S=C(SSSSSSC(=S)N1CCCCC1)N1CCCCC1`: the Potency in [1] was 6.22 µM (active); in [19] it was 8.48 µM (active); in test [2] it was 7.56 µM (active); in test [6], 3.41 µM (active); in test [14], 0.241 µM (active). The activity change, negative = cytotoxicity in test [8] is -11.5% [at 31.6 µM]. In addition, the cytotoxicity in test [12] was -0.227% [at 15.8 µM]. For the same compound, the activity change, negative = cytotoxic in test [13] was -10.6% [at 15.8 µM].
`Cc1cc(Nc2ccc(O)cc2)ccc1N`: the Potency in test [1] was 63 µM (active); in [16] it was 15.3 µM (active); in test [6], 24.4 µM (active); in test [8], 89.4 µM (active); in test [18] it was 19.2 µM (active); in test [10] it was 48.8 µM (active). Moreover, the Potency in test [11] was 19.4 µM (active); in [14], 24.4 µM (active). Moreover, the Potency result in [15], in test [3] and in [12] was “inactive” each time. Further, in [9], the activity change, positive = activation is -47.7%.
For `CCC(C)c1cc([N+](=O)[O-])cc([N+](=O)[O-])c1OC(=O)OC(C)C` (stereo not drawn), the Potency entry in test [1], in test [4], in [5], in [17], in [12] and in test [14] was “inactive” in each case. The Potency in test [2] is 61.1 µM (active); in test [20] it was 43.3 µM (active); in test [16], 21.7 µM (active); in [18], 19.3 µM (active); in test [10] it was 54.9 µM (active). The activity change, positive = activation in test [9] was -53.4%.
Regarding `CC(O)C#CC(C)O` (stereo not drawn), the Potency result in test [1], in test [3] and in [12] was “inactive” each time. For the same compound, the Potency in [2] was 53.9 µM (active); in [15] it was 48.1 µM (active).
As to `Cc1c(C)n(Cc2ccccc2)c2ccc(C(=O)OCCN(C)C)cc12`, the Potency in test [1] is 27.5 µM (active); in [3], 11.9 µM (active); in [4], 29.8 µM (active); in test [17], 6.19 µM (active); in test [13], 23.9 µM (active). For the same compound, the Potency entry in [15], in test [20], in test [16], in test [5], in test [6] and in [18] was “inactive” each time. Also, the Potency entry in test [12] was “inactive”. The outcome in test [7] was inactive. Further, the activity change, positive = activation in test [9] was -7.81% [at 42.5 µM].
